Results filed as inconclusive are left out. Calls of active or inactive are those of the source. Calls follow the shape of the full dose curve.
Assay: qHTS assay for small molecule agonists of the antioxidant response element (ARE) signaling pathway - cell viability counter screen (AID 743203); also: nearly all actives have a fitted effect of over 55% in size
Settings: ARE-bla HepG2 viability, CellTiter-Glo luminescence, 16 h; series mostly up to 73.3 µM; viability change, negative = cytotoxic: at the top concentration
Source text: National Center for Advancing Translational Sciences [NCATS]
NIH Chemical Genomics Center [NCGC]
U.S. Environmental Protection Agency [EPA]
National Institutes of Environmental Health Sciences [NIEHS]
National Toxicology Program [NTP]
U.S. Food and Drug Administration [FDA]
Oxidative stress has been implicated in the pathogenesis of a variety of diseases ranging from cancer to neurodegeneration. The antioxidant response element (ARE) signaling pathway plays an important role in the amelioration of oxidative stress. The CellSensor ARE-bla HepG2 cell line (Invitrogen) can be used for analyzing the Nrf2/antioxidant response signaling pathway. Nrf2 (NF-E2-related factor 2) and Nrf1 are transcription factors that bind to AREs and activate these genes. The CellSensor ARE-bla Hep G2 cell line contains a beta-lactamase reporter gene under control of the Antioxidant Response Element (ARE) stably integrated into HepG2 cells. The activation of the report gene under culture conditions can be detected by fluorescence intensity. This cell line has been used to screen the Tox21 10K compound library to identify agonists that induce oxidative stress. The cytotoxicity of the Tox21 compound library against the ARE-bla cell line was tested in parallel by measuring the cell viability using CellTiter-Glo assay (Promega, Madison, WI) in the same wells.
Tox21 Assay Protocol Summary:
ARE-bla HepG2 cells were dispensed at 2,000 cells/5 ul/well in 1536-well white wall/solid bottom plates using a Multidrop Combi (ThermoFisher Scientific, Waltham, MA) dispenser. After the assay plates were incubated at 37C/5% CO2 for 5 hrs, 23 nL of compounds dissolved in DMSO, positive controls or DMSO only was transferred to the assay plate by a pintool work station (Kalypsys, San Diego, CA). The plates were incubated at 37C/5% CO2 for 16 hrs, followed by addition of 4 ul/well of CellTiter-Glo reagent into the assay plates using a Flying Reagent Dispenser (Aurora Discovery, San Diego, CA). After 30 min incubation at room temperature, the luminescence intensity in the assay plates was measured using a ViewLux (PerkinElmer, Shelton, CT) plate reader.
% is scaled to controls: 0 for no effect and ±100 for the full control effect.

Row | Compound | viability change, negative = cytotoxic
1 | CC1CCC(CO)CC1 (stereo not given) | -4.82% [at 94.8 µM] (inactive)
2 | CCC(=O)OCc1ccccc1 | 8.11% (inactive)
3 | O=C(c1ccccc1)C1(O)CCCCC1 | 13.3% (inactive)
4 | CCCCCCCCCCCCCCCCCCO | 9.44% (inactive)
5 | O=S(=O)(O)c1cccc2c(S(=O)(=O)O)cccc12 | 4.3% (inactive)
6 | CC[N+](CC)(CC)CCOc1cccc(OCC[N+](CC)(CC)CC)c1OCC[N+](CC)(CC)CC | 16.3% (inactive)
7 | CN(C)C(=O)Oc1cccc([N+](C)(C)C)c1 | 1.87% (inactive)
8 | O=C(O)CCSCCC(=O)O | 6.55% (inactive)
9 | O=S(=O)(O)c1cccc2ccccc12 | 5.78% (inactive)
10 | CCCCc1ccc2c(n1)[C@@H](c1ccc(OC)cc1C[C@H](C)C(=O)O)[C@H](C(=O)O)[C@H]2c1ccc2c(c1)OCO2 | 5.33% (inactive)
11 | CCCCCCCCCCCCSC | 13% (inactive)
12 | CCCC[N+](C)(CCCC)CCCC | -2.88% (inactive)
13 | C[N+](C)(CCOc1ccccc1)Cc1cccs1 | -0.645% (inactive)
14 | CN(C)CCCN(C)CCCN(C)C | 0.581% (inactive)
15 | NC(=O)N[C@@H](CCC(=O)O)C(=O)O | 1.93% (inactive)
16 | NO | -0.346% [at 94.8 µM] (inactive)
17 | CC[N+](CC)(CC(=O)Nc1c(C)cccc1C)Cc1ccccc1 (tested in a mixture with another compound) | 6.84% (inactive)
18 | CCC(C)(CCCC(C)C)OC(C)=O (stereo not given) | 1.27% (inactive)
19 | CC(N)C12CC3CC(CC(C3)C1)C2 (stereo not given) | 5.38% (inactive)
20 | N[C@@H](CCC(=O)O)C(=O)O | 16.5% (inactive)

Row | Compound | viability change, negative = cytotoxic
21 | CC(C)(N)C#N | 5.97% [at 94.8 µM] (inactive)
22 | CCCn1cc[n+](C)c1C | 4.58% [at 94.8 µM] (inactive)
23 | CCCCCCCCCCOc1cc2c(=O)c(C(=O)OCC)c[nH]c2cc1OCC | -3.47% [at 8.36 µM] (inactive)
24 | O=C(O)CNC(=O)c1ccccc1 | -0.0392% (inactive)
25 | CC(=O)NC(=O)c1ccccc1O | -0.472% (inactive)
26 | COC(=O)C1=C(C)NC(C)=C(C(=O)OC(C)C)C1c1cccc2nonc12 (stereo not given) | 2.58% (inactive)
27 | COc1ccc2cc1Oc1cc3c(cc1OC)CC[N+](C)(C)[C@H]3Cc1ccc(cc1)Oc1c(OC)c(OC)cc3c1[C@@H](C2)[N+](C)(C)CC3 | -3.74% (inactive)
28 | C1CCC2(CCCCO2)OC1 | -3.95% (inactive)
29 | CCN(C=O)CC | -2.24% [at 94.8 µM] (inactive)
30 | O=C(O)CC(C(=O)O)S(=O)(=O)O (stereo not given) | 1.72% (inactive)
31 | CCCCOCCOC(=O)COc1cc(Cl)c(Cl)cc1Cl | -4.11% (inactive)
32 | CO[Si](C)(OC)c1ccccc1 | 8.56% (inactive)
33 | Nc1c2c(nc3c1CCC3)CCCC2 | -1.6% (inactive)
34 | CC(C)=CCC/C(C)=C/C#N | -12.6% [at 94.8 µM] (inactive)
35 | O=CN(CCO)CCO | -21.7% (inactive)
36 | Cc1coc2ccccc2c1=O | 8.23% (inactive)
37 | C[N+](C)(C)CCCCCCCCCC[N+](C)(C)C | 12.6% (inactive)
38 | Cc1nc2ccc(CN(C)c3ccc(C(=O)N[C@@H](CCC(=O)O)C(=O)O)s3)cc2c(=O)[nH]1 | 8.36% (inactive)
39 | C=C(C)C(=O)OCC1CCCO1 (stereo not given) | 16.3% (inactive)
40 | NCCCC[C@H](N[C@@H](CCc1ccccc1)C(=O)O)C(=O)N1CCC[C@H]1C(=O)O | 3.37% (inactive)
